“And” between values parts separate entries of the source, which are not always exact repeats. Equal entries are not always repeated. Results filed as inconclusive are left out. The source made the active and inactive calls. Calls come from the whole dose curve; as a rule, active = well fitted curve in the direction sought with a large enough effect; inconclusive = small, poorly fitted or top-dose-only effect, or another doubt; inactive = no such curve, though single readings can be large; an effect the other way counts as inactive or inconclusive.
Key:
CRL-7250 = normal cell line; assay: Cytotoxic Profiling of Annotated Libraries Using Quantitative High-Throughput Screening (AID 1296008); conditions: Five cell lines viability, CellTiter-Glo ATP luminescence, 48-72 h; max response: active compounds read low; note: nearly all actives have a fitted effect of over 60% in size; note: potency is the fitted concentration of half-maximal effect; for max response: % is set by controls: 0 for no effect and ±100 for the full control effect
Summary of the method: (§1)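 Cells exposed to compounds for 48 or 72 hr at 37 degrees Celsius. Viability read as ATP-coupled luminescence with CellTiter-Glo after 10 min at room temperature.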

HEK293 = assay: as above; conditions: Five cell lines viability, CellTiter-Glo ATP luminescence, 48-72 h; max response: active compounds read low
Summary of the method: as §1

HaCat [1] = assay: as above; conditions: Five cell lines viability, CellTiter-Glo ATP luminescence, 48-72 h; max response: active compounds read low
Summary of the method: as §1

KB-3-1 = assay: as above; conditions: Five cell lines viability, CellTiter-Glo ATP luminescence, 48-72 h; max response: active compounds read low
Summary of the method: as §1

NIH3T3 [2] = assay: as above; conditions: Five cell lines viability, CellTiter-Glo ATP luminescence, 48-72 h; max response: active compounds read low
Summary of the method: as §1

HEK293T = assay: qHTS assay to identify novel small-molecules to repurpose for Merkel cell carcinoma treatment (AID 1296009); conditions: MCC and control cell lines, CellTiter-Glo viability, 72 h; series mostly up to 44.8 µM; note: nearly all actives have a fitted effect of over 60% in size
Summary of the method: (§2)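 Cells were incubated with compound for 72 hr at 37 degree celsius before CellTiter-Glo addition. Luminescence was normalized with no-cell wells as full cytotoxicity and DMSO as baseline.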

C33A = assay: Primary qHTS to identify gynecologic anti-cancer compounds using libraries of approved drugs and bioactive compounds (AID 1345084); conditions: Gynecologic cancer cell panel viability, ATPlite luminescence, 48 h; series mostly up to 57.5 µM; note: nearly all actives have a fitted effect of over 55% in size; note: potency is the fitted concentration of half-maximal effect; for activity change, negative = cytotoxicity: % is set by controls: 0 for no effect and ±100 for the full control effect
Summary of the method: (§3)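 Cells, 1,000 per well, plated 16 h, then exposed 48 h at 37 C to compounds. Viability by ATPlite luminescence after 15 min at room temperature.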

CAOV3 = assay: as above; conditions: Gynecologic cancer cell panel viability, ATPlite luminescence, 48 h; series mostly up to 57.5 µM
Summary of the method: as §3

CASKI = assay: as above; conditions: Gynecologic cancer cell panel viability, ATPlite luminescence, 48 h; series mostly up to 57.5 µM
Summary of the method: as §3

Es-2 = assay: as above; conditions: Gynecologic cancer cell panel viability, ATPlite luminescence, 48 h; series mostly up to 57.5 µM
Summary of the method: as §3

HeLa = assay: as above; conditions: Gynecologic cancer cell panel viability, ATPlite luminescence, 48 h; series mostly up to 57.5 µM
Summary of the method: as §3

HACAT [3] = assay: qHTS assay to identify novel small-molecules to repurpose for Merkel cell carcinoma treatment (AID 1296009); conditions: MCC and control cell lines, CellTiter-Glo viability, 72 h; at 44.8 µM (top of the series) unless noted; note: nearly all actives have a fitted effect of over 60% in size
Summary of the method: as §2

NIH3T3 [4] = assay: as above; conditions: MCC and control cell lines, CellTiter-Glo viability, 72 h; at 44.8 µM (top of the series) unless noted
Summary of the method: as §2

OCC1=CC[C@@H]2C=CO[C@@H](O[C@@H]3O[C@H](CO)[C@@H](O)[C@H](O)[C@H]3O)[C@H]12
inactive: outcome (CRL-7250) | outcome (HEK293) | max response (HaCat [1]) -13.7% | outcome (KB-3-1) | max response (NIH3T3 [2]) -0.173% | Potency (HEK293T) | Potency (C33A) | Potency (CAOV3) | Potency (CASKI) | Potency (Es-2) | Potency (HeLa)

CCOc1nc2cccc(C(=O)OCc3oc(=O)oc3C)c2n1Cc1ccc(-c2ccccc2-c2noc(O)n2)cc1
inactive: outcome (CRL-7250) | outcome (HEK293) | outcome (HaCat [1]) | outcome (NIH3T3 [2]) | outcome (HACAT [3]) | Potency (HEK293T) | outcome (NIH3T3 [4]) | Potency (C33A) | Potency (CAOV3) | Potency (CASKI) | Potency (Es-2) | Potency (HeLa)

O=C1NCc2nc3ccccc3c(=O)n2C1Cc1c[nH]c2ccccc12 (centres undefined)
inactive: max response (CRL-7250) -3.24% | outcome (HEK293) | max response (HaCat [1]) 1.57% | outcome (NIH3T3 [2]) | Potency (HEK293T) | outcome (NIH3T3 [4]) | Potency (C33A) | Potency (CAOV3) | Potency (CASKI) | Potency (Es-2) | Potency (HeLa)

C=CC(C)(CC/C=C(\C)CC/C=C(\C)CC(O)/C=C(\C)C(=O)O)O[C@@H]1O[C@H](CO)[C@@H](O)[C@H](O)[C@H]1O[C@@H]1O[C@H](CO)[C@@H](O)[C@H](O)[C@H]1O (some centres undefined)
inactive: outcome (CRL-7250) | outcome (HEK293) | outcome (HaCat [1]) | outcome (NIH3T3 [2]) | outcome (HACAT [3]) inactive [at 17.4 µM] | Potency (HEK293T) | outcome (NIH3T3 [4]) inactive [at 17.4 µM] | Potency (C33A) | Potency (CAOV3) | Potency (CASKI) | Potency (Es-2) | Potency (HeLa)

NCCOCCOCCNC(=O)Cc1ccc(Nc2nc(NCc3ccc(F)cc3)nc(NCC3CCCCC3)n2)cc1
inactive: outcome (CRL-7250) | outcome (HEK293) | outcome (HaCat [1]) | outcome (NIH3T3 [2]) | outcome (HACAT [3]) | Potency (HEK293T) | outcome (NIH3T3 [4]) | Potency (C33A) | Potency (CAOV3) | Potency (CASKI) | Potency (Es-2) | Potency (HeLa)

C[C@@H]1O[C@@H](O[C@H]2[C@H](O[C@H]3[C@H](O[C@H]4CC[C@@]5(C)C(CC[C@]6(C)C5CC=C5[C@@H]7CC(C)(C(=O)O)C[C@@H](O)[C@]7(C)CC[C@]56C)[C@@]4(C)CO)O[C@H](C(=O)O)[C@@H](O)[C@@H]3O)O[C@H](CO)[C@H](O)[C@@H]2O)[C@H](O)[C@H](O)[C@H]1O (some centres undefined)
inactive: max response (CRL-7250) -5.52% | outcome (HEK293) | outcome (HaCat [1]) | max response (NIH3T3 [2]) -3.63% | outcome (HACAT [3]) inactive [at 9.27 µM] | outcome (HEK293T) inactive [at 9.27 µM] | activity change, negative = cytotoxicity (C33A) 4.66% [at 11.6 µM] | activity change, negative = cytotoxicity (CAOV3) 15.7% [at 11.6 µM] | activity change, negative = cytotoxicity (CASKI) 2.76% [at 11.6 µM] | activity change, negative = cytotoxicity (Es-2) 6.95% [at 11.6 µM] | activity change, negative = cytotoxicity (HeLa) 4.42% [at 11.6 µM]

Cc1cccc(-c2[nH]c(CNc3ccccc3F)nc2-c2ccc3ncnn3c2)n1
inactive: outcome (CRL-7250) | outcome (HEK293) | outcome (HaCat [1]) | outcome (HACAT [3]) | Potency (HEK293T) | Potency (C33A) | Potency (CAOV3) | Potency (CASKI) | Potency (Es-2) | Potency (HeLa)
active: Potency (NIH3T3 [2]) 7.31 µM

Cc1nc2c(-c3cnc(N)nc3)nc(N3CCOCC3)nc2n1C(C)C
active: Potency (CRL-7250) 291 nM and 7.4 nM | Potency (HEK293) 326 nM and 23.4 nM | Potency (HaCat [1]) 2.06 µM and 132 nM | Potency (KB-3-1) 0.461 µM | Potency (NIH3T3 [2]) 1.16 µM and 234 nM | Potency (C33A) 1.41 µM | Potency (CASKI) 1.26 µM | Potency (HeLa) 1.58 µM

CC1(C(=O)O)CCCC2(C)C1CCC13CC(CCC21)C1(CO)OC31 (centres undefined)
inactive: max response (CRL-7250) -3.21% | outcome (HEK293) | outcome (HaCat [1]) | outcome (NIH3T3 [2]) | outcome (HACAT [3]) | Potency (HEK293T) | Potency (C33A) | Potency (CAOV3) | Potency (CASKI) | Potency (Es-2) | Potency (HeLa)

CC1CCC23COC(=O)C2=CC(O)CC3C1(C)CCC1=CC(=O)OC1O (centres undefined)
inactive: outcome (CRL-7250) | outcome (HEK293) | max response (HaCat [1]) -0.369% | outcome (NIH3T3 [2]) | Potency (HEK293T) | outcome (NIH3T3 [4]) | Potency (C33A) | Potency (CAOV3) | Potency (CASKI) | Potency (Es-2) | Potency (HeLa)

C=C1C[C@@]23CC[C@@H]4[C@](C)(C(=O)O)CCC[C@@]4(C)C2=CC[C@H]1C3
inactive: max response (CRL-7250) -8.72% | outcome (HEK293) | outcome (HaCat [1]) | outcome (NIH3T3 [2]) | outcome (HACAT [3]) | Potency (HEK293T) | Potency (C33A) | Potency (CAOV3) | Potency (CASKI) | Potency (Es-2) | Potency (HeLa)

C=C1CCC2C(C)(C)C(O)CCC2(C)C1CCC(C)CCOC(=O)CCC(=O)O (centres undefined)
inactive: max response (CRL-7250) -7.27% | outcome (HEK293) | outcome (HaCat [1]) | max response (NIH3T3 [2]) -1.95% | outcome (HACAT [3]) inactive [at 17.4 µM] | Potency (HEK293T) | Potency (C33A) | Potency (CAOV3) | Potency (CASKI) | Potency (Es-2) | Potency (HeLa)

CNC(=O)c1ccc(Nc2ncc(C(F)(F)F)c(NCc3nccnc3N(C)S(C)(=O)=O)n2)cc1
active: Potency (CRL-7250) 4.17 µM | Potency (HEK293) 5.17 µM | Potency (HaCat [1]) 7.31 µM and 2.95 µM | Potency (KB-3-1) 11.6 µM | Potency (NIH3T3 [2]) 14.6 µM and 3.71 µM | Potency (Es-2) 17.8 µM | Potency (HeLa) 10 µM

CNc1nc(Nc2cnn([C@H]3CCN(C4COC4)C[C@@H]3F)c2Cl)ncc1C(F)(F)F
active: Potency (HEK293) 23.1 µM and 9.33 µM
inactive: max response (CRL-7250) -6.85% and -3.81% | outcome (HaCat [1]) | max response (NIH3T3 [2]) -26.9% | outcome (HACAT [3]) | Potency (C33A) | Potency (CAOV3) | Potency (CASKI) | Potency (Es-2) | Potency (HeLa)

Reference: PubChem BioAssay (NCATS)
